Measurements published in the supplement of paper PMC10849652.
Targets with a hit are over-represented here; the source holds about 7,900 in all. About 0.6% of all pairs of compound and target were hits.

These targets were tested with NC(=O)Nc1cc(-c2cccc(F)c2)sc1C(=O)N[C@H]1CCCNC1 (assay: log2 fold change, soluble protein after heating vs DMSO (PISA); higher = thermal stabilisation; K562 cells, 10 uM, 30 min; active = over 0.2 and 3.5 SD of the protein, either way, in both replicates (recomputed)).
In short: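 For each measurement, 10 μM compound was applied for 30 min to K562 cells at 2×10^6 cells/mL. Aliquots were heated for 3 min across 48°C-58°C, pooled, and extracted in PBS with 0.5% NP-40 at 4°C; the supernatant after 21,000xg for 90 min was soluble protein. This was quantified by TMTpro 16plex LC-MS/MS with channel sums equalised, and thermal stability was reported relative to control samples from duplicates, on a log2 fold-change scale.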

Chain of UniProt P25440 (P25440 whole entry, looked up): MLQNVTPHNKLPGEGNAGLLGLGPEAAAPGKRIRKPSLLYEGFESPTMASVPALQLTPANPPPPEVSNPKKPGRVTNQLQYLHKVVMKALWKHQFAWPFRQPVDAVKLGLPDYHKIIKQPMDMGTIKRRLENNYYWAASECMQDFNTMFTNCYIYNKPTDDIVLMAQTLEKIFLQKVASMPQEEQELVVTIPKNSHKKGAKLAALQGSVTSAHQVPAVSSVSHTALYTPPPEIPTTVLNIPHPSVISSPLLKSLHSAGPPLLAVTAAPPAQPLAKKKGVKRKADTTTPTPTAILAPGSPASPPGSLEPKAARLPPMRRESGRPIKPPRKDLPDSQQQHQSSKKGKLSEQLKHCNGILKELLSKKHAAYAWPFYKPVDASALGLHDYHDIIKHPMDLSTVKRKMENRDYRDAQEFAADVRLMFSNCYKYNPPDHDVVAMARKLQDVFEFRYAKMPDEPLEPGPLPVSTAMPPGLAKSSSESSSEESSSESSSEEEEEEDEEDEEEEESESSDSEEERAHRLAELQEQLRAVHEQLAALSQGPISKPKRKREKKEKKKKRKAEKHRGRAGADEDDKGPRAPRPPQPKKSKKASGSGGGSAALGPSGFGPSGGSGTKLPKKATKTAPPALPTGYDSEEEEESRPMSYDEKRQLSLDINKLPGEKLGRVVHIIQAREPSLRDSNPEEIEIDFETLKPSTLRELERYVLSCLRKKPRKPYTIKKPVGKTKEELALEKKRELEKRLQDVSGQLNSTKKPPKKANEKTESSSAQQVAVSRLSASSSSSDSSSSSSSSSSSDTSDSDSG
Chain of UniProt Q8N5I2 (Q8N5I2 whole entry, looked up): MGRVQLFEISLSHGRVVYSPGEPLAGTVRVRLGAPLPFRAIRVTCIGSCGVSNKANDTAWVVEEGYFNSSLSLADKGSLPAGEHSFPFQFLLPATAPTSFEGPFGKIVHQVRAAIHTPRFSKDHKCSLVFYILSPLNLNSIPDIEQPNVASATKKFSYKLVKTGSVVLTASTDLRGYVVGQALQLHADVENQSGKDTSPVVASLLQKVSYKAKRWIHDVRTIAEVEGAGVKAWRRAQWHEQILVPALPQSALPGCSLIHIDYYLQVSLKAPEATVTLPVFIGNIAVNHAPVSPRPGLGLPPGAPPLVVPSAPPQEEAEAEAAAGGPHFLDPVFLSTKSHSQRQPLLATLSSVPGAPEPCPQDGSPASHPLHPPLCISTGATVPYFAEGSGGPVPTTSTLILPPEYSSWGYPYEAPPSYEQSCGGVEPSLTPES
Chain of UniProt Q9UQB8 (Q9UQB8 whole entry, looked up): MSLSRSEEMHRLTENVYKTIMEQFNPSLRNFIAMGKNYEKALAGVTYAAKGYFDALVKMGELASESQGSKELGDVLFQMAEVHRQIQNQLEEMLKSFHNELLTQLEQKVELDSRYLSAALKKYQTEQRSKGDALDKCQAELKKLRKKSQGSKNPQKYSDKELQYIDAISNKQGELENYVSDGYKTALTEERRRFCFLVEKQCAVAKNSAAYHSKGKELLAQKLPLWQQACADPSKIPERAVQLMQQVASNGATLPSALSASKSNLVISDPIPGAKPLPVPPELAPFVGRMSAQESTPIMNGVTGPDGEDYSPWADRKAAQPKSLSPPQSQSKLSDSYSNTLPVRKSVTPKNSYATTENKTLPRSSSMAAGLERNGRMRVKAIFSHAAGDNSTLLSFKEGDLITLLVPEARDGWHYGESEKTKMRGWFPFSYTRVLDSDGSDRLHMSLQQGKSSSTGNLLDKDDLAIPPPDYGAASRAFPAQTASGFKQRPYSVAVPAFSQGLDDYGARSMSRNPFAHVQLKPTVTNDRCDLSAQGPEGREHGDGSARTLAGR
Chain of UniProt P15056 (P15056 whole entry, looked up): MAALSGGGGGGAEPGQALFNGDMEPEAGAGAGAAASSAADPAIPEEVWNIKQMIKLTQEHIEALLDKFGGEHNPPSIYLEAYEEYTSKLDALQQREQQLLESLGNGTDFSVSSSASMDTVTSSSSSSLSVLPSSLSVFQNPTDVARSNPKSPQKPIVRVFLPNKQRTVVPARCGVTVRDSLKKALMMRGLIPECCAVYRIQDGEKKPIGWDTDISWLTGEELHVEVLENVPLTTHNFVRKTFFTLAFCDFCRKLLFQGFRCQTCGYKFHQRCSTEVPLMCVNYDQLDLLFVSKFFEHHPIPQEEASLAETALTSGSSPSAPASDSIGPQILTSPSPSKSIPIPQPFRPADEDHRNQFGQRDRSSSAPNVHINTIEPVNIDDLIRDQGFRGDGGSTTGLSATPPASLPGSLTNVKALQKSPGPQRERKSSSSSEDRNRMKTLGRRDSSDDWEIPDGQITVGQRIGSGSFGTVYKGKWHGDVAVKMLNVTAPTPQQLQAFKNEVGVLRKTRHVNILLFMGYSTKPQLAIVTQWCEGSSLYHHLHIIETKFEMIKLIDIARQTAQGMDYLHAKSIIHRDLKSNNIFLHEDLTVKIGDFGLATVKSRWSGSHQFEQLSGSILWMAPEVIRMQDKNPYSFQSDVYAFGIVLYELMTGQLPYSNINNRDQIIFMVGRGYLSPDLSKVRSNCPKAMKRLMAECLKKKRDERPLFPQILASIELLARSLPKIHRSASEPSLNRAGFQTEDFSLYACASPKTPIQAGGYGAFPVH
Chain of UniProt Q7Z591 (Q7Z591 whole entry, looked up): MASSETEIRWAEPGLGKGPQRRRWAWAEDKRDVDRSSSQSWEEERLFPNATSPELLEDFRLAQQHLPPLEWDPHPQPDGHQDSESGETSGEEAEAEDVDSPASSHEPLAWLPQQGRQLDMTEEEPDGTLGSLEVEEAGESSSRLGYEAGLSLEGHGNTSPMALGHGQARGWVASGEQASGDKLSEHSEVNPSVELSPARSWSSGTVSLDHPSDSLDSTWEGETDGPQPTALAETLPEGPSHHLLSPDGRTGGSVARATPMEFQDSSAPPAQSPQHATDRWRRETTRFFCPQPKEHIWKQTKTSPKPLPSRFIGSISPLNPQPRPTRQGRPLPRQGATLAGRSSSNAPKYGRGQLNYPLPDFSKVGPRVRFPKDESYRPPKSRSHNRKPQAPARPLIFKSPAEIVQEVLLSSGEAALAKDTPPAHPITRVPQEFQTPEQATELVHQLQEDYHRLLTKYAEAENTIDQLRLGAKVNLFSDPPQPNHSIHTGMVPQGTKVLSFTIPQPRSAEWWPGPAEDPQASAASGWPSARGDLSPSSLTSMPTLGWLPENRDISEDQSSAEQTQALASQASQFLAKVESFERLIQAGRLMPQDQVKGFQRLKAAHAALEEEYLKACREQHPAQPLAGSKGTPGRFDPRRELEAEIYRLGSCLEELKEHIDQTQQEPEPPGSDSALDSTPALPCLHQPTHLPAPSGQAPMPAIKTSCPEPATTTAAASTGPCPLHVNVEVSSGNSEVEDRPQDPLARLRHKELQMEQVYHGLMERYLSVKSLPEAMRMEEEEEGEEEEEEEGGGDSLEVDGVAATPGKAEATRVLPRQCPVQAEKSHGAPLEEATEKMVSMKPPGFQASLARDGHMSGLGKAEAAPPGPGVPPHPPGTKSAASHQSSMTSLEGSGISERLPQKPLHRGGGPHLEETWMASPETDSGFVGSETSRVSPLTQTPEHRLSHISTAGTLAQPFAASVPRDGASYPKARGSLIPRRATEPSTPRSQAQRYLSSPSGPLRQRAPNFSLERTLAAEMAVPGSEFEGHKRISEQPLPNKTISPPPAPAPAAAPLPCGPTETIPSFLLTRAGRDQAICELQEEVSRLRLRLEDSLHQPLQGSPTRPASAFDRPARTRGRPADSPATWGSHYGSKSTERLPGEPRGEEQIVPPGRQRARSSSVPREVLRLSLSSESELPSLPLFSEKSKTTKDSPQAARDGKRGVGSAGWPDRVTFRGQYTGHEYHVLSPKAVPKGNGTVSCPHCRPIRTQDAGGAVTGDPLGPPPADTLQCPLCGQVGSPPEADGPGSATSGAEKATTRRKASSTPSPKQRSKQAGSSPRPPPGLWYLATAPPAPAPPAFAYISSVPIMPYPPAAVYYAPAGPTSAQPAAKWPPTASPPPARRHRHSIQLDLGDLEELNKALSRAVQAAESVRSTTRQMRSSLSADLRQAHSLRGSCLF
Chain of UniProt Q9H6S1 (Q9H6S1 whole entry, looked up): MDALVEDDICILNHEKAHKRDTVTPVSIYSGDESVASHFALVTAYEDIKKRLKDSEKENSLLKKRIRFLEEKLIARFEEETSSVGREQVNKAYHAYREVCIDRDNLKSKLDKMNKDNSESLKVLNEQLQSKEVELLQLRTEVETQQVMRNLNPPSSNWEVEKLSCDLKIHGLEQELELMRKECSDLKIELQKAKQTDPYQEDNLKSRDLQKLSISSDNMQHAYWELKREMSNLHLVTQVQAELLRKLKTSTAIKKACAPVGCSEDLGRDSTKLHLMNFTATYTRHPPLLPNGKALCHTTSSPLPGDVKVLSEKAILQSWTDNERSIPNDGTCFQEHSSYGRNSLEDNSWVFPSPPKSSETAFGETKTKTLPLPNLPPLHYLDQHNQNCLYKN
Chain of UniProt P55008 (P55008 whole entry, looked up): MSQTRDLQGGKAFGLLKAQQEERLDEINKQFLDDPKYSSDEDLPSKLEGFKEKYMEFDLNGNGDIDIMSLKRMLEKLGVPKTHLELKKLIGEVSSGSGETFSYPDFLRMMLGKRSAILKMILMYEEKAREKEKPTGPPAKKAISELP
Chain of UniProt P53367 (P53367 whole entry, looked up): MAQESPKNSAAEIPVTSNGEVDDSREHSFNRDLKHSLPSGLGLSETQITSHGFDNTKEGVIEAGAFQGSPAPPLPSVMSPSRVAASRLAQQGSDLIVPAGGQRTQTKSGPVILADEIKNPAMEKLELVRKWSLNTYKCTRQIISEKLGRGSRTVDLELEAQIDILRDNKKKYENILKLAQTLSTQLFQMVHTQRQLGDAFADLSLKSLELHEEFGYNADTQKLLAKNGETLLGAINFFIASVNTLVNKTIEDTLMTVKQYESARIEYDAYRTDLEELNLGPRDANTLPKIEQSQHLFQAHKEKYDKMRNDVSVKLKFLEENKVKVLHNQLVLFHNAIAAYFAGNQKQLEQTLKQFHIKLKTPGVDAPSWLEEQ

log2 fold change, inactive:
AUNIP isoform 2 (UniProt Q9H7T9) -0.194
BRIP1 (UniProt Q9BX63) 0.139
ADPRH (UniProt P54922) 0.015
ARRDC1 (UniProt Q8N5I2) 0.013
BRD8 isoform 2 (UniProt Q9H0E9) -0.016
ADD2 isoform 9 (UniProt P35612) 0
AIF1 (UniProt P55008) 0.04
ABCA3 (UniProt Q99758) 0.021
BAIAP2 isoform 4 (UniProt Q9UQB8) 0.019
ATXN7L3 isoform 2 (UniProt Q14CW9) 0.182
BRD2 isoform 2 (UniProt P25440) -0.01
ADAM15 (UniProt Q13444) -0.023
AKNA (UniProt Q7Z591) -0.069
ABCA4 (UniProt P78363) 0.007
AASDH (UniProt Q4L235) -0.044
AGAP3 isoform 4 (UniProt Q96P47) 0.034
ARFIP1 isoform 2 (UniProt P53367) 0.11
AZI2 (UniProt Q9H6S1) -0.094
ACSL6 isoform 1 (UniProt Q9UKU0) 0.061
BRAF (UniProt P15056) -0.102
ALDH2 isoform 2 (UniProt P05091) -0.345
